FLuc modulator – counter-screen for miR-21 project: firefly luciferase inhibitors or activators; P08659; purified FLuc, Km substrates, luminescence inhibition; Potency, µM (top dose mostly 57.5 µM), for inactives: at the top dose activity change, negative = inhibition, hits mostly inhibitors; actives 6.9% (n = 360,000);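 note: plate controls were vehicle for no effect and reference inhibitor for full effect; nearly all actives have a fitted effect of over 55% in size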
Target sequence (P08659 whole entry, looked up): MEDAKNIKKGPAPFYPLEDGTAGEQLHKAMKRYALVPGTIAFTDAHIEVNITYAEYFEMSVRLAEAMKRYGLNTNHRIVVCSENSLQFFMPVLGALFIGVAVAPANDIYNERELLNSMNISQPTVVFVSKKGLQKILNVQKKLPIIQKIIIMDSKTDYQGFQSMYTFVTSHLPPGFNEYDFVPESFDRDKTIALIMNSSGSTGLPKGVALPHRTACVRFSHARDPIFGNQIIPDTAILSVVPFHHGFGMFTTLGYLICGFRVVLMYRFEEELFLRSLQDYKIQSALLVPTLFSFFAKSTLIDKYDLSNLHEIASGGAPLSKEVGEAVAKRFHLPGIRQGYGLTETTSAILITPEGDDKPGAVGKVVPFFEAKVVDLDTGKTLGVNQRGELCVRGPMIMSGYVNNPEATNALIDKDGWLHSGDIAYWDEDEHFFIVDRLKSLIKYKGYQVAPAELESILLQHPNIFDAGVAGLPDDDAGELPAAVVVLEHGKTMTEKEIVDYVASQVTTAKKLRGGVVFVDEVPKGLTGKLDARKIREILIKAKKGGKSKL
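Purified P. pyralis luciferase (10nM final) with 10uM D-luciferin and 10uM ATP (Km levels) in 50mM Tris acetate pH 7.5, 10mM Mg acetate, 0.01% Tween-20, 0.05% BSA; qHTS 6-point titration, ~60 µM downward; luminescence read.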
SMN2 splice up – increases expression of the SMN2 splice variant | HEK293 SMN2-luciferase splicing reporter, luminescence, 30-36 h | Potency, µM (top dose mostly 46.1 µM), inactives show at the top dose activity change, positive = activation, most hits filed as activators | actives 2.8% (n = 210,000) | AID 1458; note: % of control where 0% means no effect; nearly all actives have a fitted effect of over 55% in size
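qHTS luciferase splicing reporter: luminescence rises when SMN2 exon 7 is included in transfected HEK293 cells. Compound exposure lasted 30-36 h at 37C, with 4.5 mM final sodium butyrate as control, followed by a ONE-Glo read.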
Rab9 promoter act – Rab9 promoter activation; Potency, µM (titrated, usually from 9.22 µM), for inactives: at the top dose activation, negative = inhibition, hits mostly activators; Huh7 Rab9 promoter-luciferase reporter, luminescence, 24 h; actives 2.8% (n = 320,000); note: % of control where 0% means no effect; nearly all actives have a fitted effect of over 60% in size
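Promoter activation is measured as luciferase luminescence in Huh7 cells stably transfected with a Rab9 promoter–luciferase construct, following 24 h compound exposure at 37 °C and 10 min reagent incubation at ambient temperature.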
KinaseGlo FLuc – counter-screen: inhibitors of Kinase-Glo firefly luciferase | Kinase-Glo luciferase, ATP luminescence, 8 min | Potency, µM (series often up to 38.3 µM), for the others: at the top dose activity change, negative = inhibition, usual class: inhibitors | Q27757 | actives 0.28% (n = 200,000); note: % is set by controls: 0 for no effect and ±100 for the full control effect; nearly all actives have a fitted effect of over 60% in size
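Inhibition of Kinase-Glo luciferase light generation was assessed at 10 uM ATP in pH 7.2 imidazole buffer, with luminescence measured after eight minutes at ambient temperature.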
ELG1 genotox – genotoxicity induction in ELG1-luciferase HEK293T cells. HEK293T ELG1-luciferase reporter, luminescence, 16 h. Potency, µM (top dose mostly 46 µM), for inactives: top-dose activity change, positive = activation, actives largely listed as activators. actives 1.3% (n = 330,000); note: % of control where 0% means no effect; nearly all actives have a fitted effect of over 60% in size
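HEK293T cells expressing luciferase-tagged ELG1 were treated with compound or DMSO for 16 hr at 37°C. Luciferase activity was then read after 30 min with ONE-Glo at room temperature; rising signal flags genetic stress.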
NPC1 prom act – NPC1 promoter activation. Huh7 NPC1 promoter luciferase reporter, 24 h. Potency, µM (highest dose often 9.22 µM), inactives show at the top dose activation, actives largely listed as activators. actives 2.4% (n = 320,000). AID 485313; note: % of control where 0% means no effect; nearly all actives have a fitted effect of over 60% in size
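Compounds in DMSO were transferred onto Huh7 NPC1-luciferase reporter cells pre-incubated 2 h; after 24 h at 37 °C, Amplite reagent was dispensed and luminescence recorded 10 min later.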
Active calls of the source: *; ? = inconclusive; · = no result given; [ ] = another dose, or the depositor's remark. Rows were chosen to be rich in hits. Some 7.4% of all compounds tested hit in one or more screens of this group. Calls come from the whole dose curve; as a rule, active = well fitted curve in the direction sought with a large enough effect; inconclusive = small, poorly fitted or top-dose-only effect, or another doubt; inactive = no such curve, though single readings can be large; an effect the other way counts as inactive or inconclusive. Potency is the fitted concentration of half-maximal effect.

SMILES | FLuc modulator | SMN2 splice up | Rab9 promoter act | KinaseGlo FLuc | ELG1 genotox | NPC1 prom act
Fc1ccccc1/C=N/Nc1ncnc2ccccc12 | 1.7µM* | 11µM* | 3.2µM* | -8% | ? | 15%
O=C(Cc1csc(NC(=O)Nc2ccc(Cl)cc2)n1)NCc1cccnc1 | 3µM* | · | 24% | · | 0% | 24%
CC(=O)c1ccc(NC(=O)CSc2nnc(-c3ccncc3)n2-c2ccccc2)cc1 | -3% | · | · | · | · | ·
Cc1ccc(-n2c(C)cc(C(=O)COC(=O)c3ccc[nH]c3=O)c2C)cc1 | 2.7µM* | 2.5µM* | 0.4µM* | -5% | ? | 0.32µM*
CCc1ccc2nc(N3CCC(C(=O)NCCC(C)C)CC3)sc2c1 | 1.9µM* | -7% | · | · | · | ·
Cc1ccc(C(=O)Nc2cccc(O)c2)cc1S(=O)(=O)N1CCCCCC1 | 15µM* | -5% | ? | · | 6% | 29%
COc1ccc(NC(=O)c2cccc(C(=O)Nc3ccc(OC)cc3)n2)cc1 | 5.4µM* | -6% | -2% | -1% | 16% | 2%
COc1ccc(-c2c(C#Cc3ccsc3)c3cc(-c4ccc(C(N)=O)cc4)ccc3n2C)cc1 | · | · | · | · | -2% | ·
COc1ccc(NC(=O)N2CCC3(CC2)CCN(C(=O)c2cnccn2)CC3)cc1 | · | -12% | · | 1% | · | ·
COc1ccc(S(=O)(=O)N2CCN(C(=O)c3cc4c(s3)CCC4)CC2)cc1 | · | · | · | · | -1% | ·
O=C(Nc1ccccc1C(=O)O)c1ccccc1 | ? | 12% | -3% | -1% | 17% | 2%
Cc1ccc(C)c(NC(=O)Nc2cccc(-c3cn4cccnc4n3)c2)c1 | -3% | -4% | · | · | · | ·
Cc1nc2cc(NC(=O)c3ccc(S(=O)(=O)N(C)c4ccccc4)cc3)ccc2o1 | 17µM* | · | -9% | · | -42% | 0%
O=C(CSc1nnc(CNC(=O)c2cccs2)o1)Nc1cccc(Cl)c1 | -2% | · | 8% | · | -1%[9.26 µM] | -3%
Cc1ccc(N2CCN(C(=O)c3cn(C)c4ccc(S(=O)(=O)N(C)C5CCCCC5)cc4c3=O)CC2C)cc1 (stereo not drawn) | 3% | -2% | · | · | · | ·
CCCOc1ccc(/C=N/Nc2ccccn2)cc1OC | 3.4µM* | 10µM* | 2µM* | -6% | ? | ?
O=C1CN(C(=O)COc2ccc(F)cc2Br)c2ccccc2N1 | ? | -3% | 4% | -2% | 10% | -4%
O=C(NCc1ccco1)c1ccc(Cn2c(SCc3ccccc3)nc3cccnc32)cc1 | 6.7µM* | · | · | · | · | ·
COc1ccc(S(=O)(=O)NCc2ccc(C(=O)O)cc2)cc1 | 0% | 3% | -1% | 4% | 0% | -3%
CCn1c(SCC(=O)Nc2ccccc2C(=O)OC)nnc1-c1ccc(N)cc1 | 3% | -19% | 2% | -1% | 0% | 0%
O=C(c1cc(COc2cccc(C(F)(F)F)c2)on1)N1C[C@@H]2CCC[C@H]1C2 | 24µM* | · | ? | · | ? | -15%
CCn1nc(NS(=O)(=O)c2ccccc2)c2cc3cc(C)ccc3nc21 | 15µM* | · | 0% | · | 8% | 0%
CCC(NC(=O)Cc1c(C)c2cc3c(cc2oc1=O)OC(C)(C)CC3)C(=O)O (stereo not drawn) | 21µM* | · | 2µM* | · | 10% | 3.2µM*
COc1ccccc1C(=O)CC(=O)c1ccccc1 | 13µM* | · | 20% | · | ? | ?
O=C(Oc1ccc(/C=N/NC(=O)c2ccco2)cc1)c1ccccc1 | -14% | · | ? | · | ? | 22%
SMILES | FLuc modulator | SMN2 splice up | Rab9 promoter act | KinaseGlo FLuc | ELG1 genotox | NPC1 prom act
N=c1scc(-c2ccccc2)n1/N=C/c1ccco1 | 6.7µM* | ? | 3.5µM* | -8% | ? | ?
CCCCOc1ccc(S(=O)(=O)Nc2ccc(-c3ccc(N4CCCCCC4)nn3)cc2)cc1 | -4% | · | · | · | · | ·
CS(=O)(=O)c1ccc(Cl)c(NC(=O)COC(=O)COc2ccc3c(c2)CCC3)c1 | 7% | · | 0% | · | 2% | -5%
CC(C)SCCCOc1ccc(C(C)(C)C)cc1 | 19µM* | 9% | -2% | 6% | 8% | 0%
CC(C)C(=O)Nc1ccc2oc(-c3cc(F)c(F)cc3Cl)nc2c1 | ? | ? | ? | -1% | ? | ?
Nc1cccn2c(-c3ccc(Cl)c(Cl)c3)cnc12 | 3µM* | 3.5µM* | 3.2µM* | -5% | ? | ?
O=C(Nc1cc(S(=O)(=O)N2CCOCC2)ccc1Cl)C1CCC1 | -1% | · | -4% | · | 2% | 0%
Cc1ccc2nc(-c3ccccc3)cc(C(=O)Nc3cccnc3)c2c1 | · | · | -2% | · | -3% | 0%
CCOc1ccc(-c2nonc2NC(=O)c2ccc(C)cc2)cc1OCC | -4% | -7% | · | · | · | ·
CCOC(=O)c1nn(-c2ccc3c(c2)CCN3C(C)=O)cc1O | 3.8µM* | 10µM* | 2.2µM* | -11% | 1.6µM* | 1.6µM*
CC1(C)Cc2c(sc3nc(-c4ccccc4)n(N)c(=O)c23)CO1 | ? | -4% | 14% | 0% | 1% | 17%
OCC1CCCN(C(=S)NCCc2ccccc2)C1 (stereo not drawn) | 17µM* | ? | ? | 2% | ? | 3.2µM*
Cc1cc2oc(C(=O)Nc3nonc3C)c(C)c2cc1Cl | -6% | · | 3.5µM* | · | ? | ?
CCOC(=O)COc1ccc(C2CC(C)=NN2c2ccccc2)cc1 (stereo not drawn) | 3% | 9% | -10% | 5% | 2% | -9%
COc1ccc(CC(=O)Nc2nc(-c3cc(OC)ccc3OC)cs2)cc1 | -3% | -39% | -5% | -2% | -10% | -8%
Fc1ccc(-c2ccc(CNCc3ccccn3)o2)cc1 | 24µM* | · | 5% | · | ? | 27%
COc1ccc(NC(=O)N2CC[C@@]3(CCCN(C(=O)c4cnccn4)C3)C2)cc1 | · | -1% | · | -2% | · | ·
O=C(O)C1C2CCC(O2)C1C(=O)Nc1ccc(O)cc1 (stereo not drawn) | -3% | -5% | 2% | 0% | -1% | -2%
COc1cccc(N/C=C/C(=O)c2ccc(Cl)cc2)c1 | 0.54µM* | 4.5µM* | 0.5µM* | -27% | 1.2µM* | 0.5µM*
CSCCC1NC(=O)N(CC(=O)Nc2ccc(N3CCCCC3)cc2)C1=O (stereo not drawn) | 12µM* | -9% | -6% | -2% | 1% | 11%
Cc1cccc(NC(=O)c2ccc3c(=O)n4c(nc3c2)CCCCC4)n1 | 4.8µM* | · | 0.5µM* | · | ? | 1.3µM*
COc1ccc(CCNC(=O)CCn2c(=O)c3ccccc3n(Cc3cc(C)ccc3C)c2=O)cc1OC | -1% | -3% | · | · | · | ·
CCOc1ccc(OCc2ccc(C(=O)NN=Cc3ccc[nH]3)cc2)cc1 | · | · | · | · | 17% | ·
C[C@@]12CCC(=O)C=C1CC[C@H]1[C@H]3CC[C@](O)(C(=O)CO)[C@]3(C)CC(=O)[C@@H]12 | · | -3%[20.6 µM] | · | -4%[17.1 µM] | · | ·
CC(=O)c1ccc(NC(=O)CCc2c(C)nn(-c3ccc(N4CCOCC4)nn3)c2C)cc1 | 17µM* | · | ? | · | 1%[9.26 µM] | ?

Screening data (PubChem)
